For 20 compounds, viability change and Potency results are on record in PubChem BioAssay (NCATS).

Inconclusive results are not listed. Entries that show only a call come without a potency. Activity calls are given as the source filed them. The call rests on the fitted dose curve; in most records, active means well fitted inhibition curve with a large enough effect in the main read-out, with a control signal flat (not every such curve was filed as active); inconclusive means small, poorly fitted or top-dose-only effect, or effect the other way, or a change in a side signal; inactive means no such curve, though single readings can be large or run the other way.

A short description of the experiment: Nrf2 qHTS screen for inhibitors: Validation (AID 493153). The conditions noted are these: A549 ARE-Fluc reporter, 18-24 h; Potency: luciferase luminescence; viability change: measured here: cytotoxicity max response; luciferase luminescence, at 46.1 µM (top of the series). The text has this: NIH Molecular Libraries Probe Production Network [MLPCN] NIH Chemical Genomics Center [NCGC] MLPCN Grant: R03-MH092170-01 Assay Provider: Shyam Biswal, Johns Hopkins University Assay Overview: Nrf2 is a transcription factor that maintains cellular redox homoestasis and protects cells from xenobiotics. Nrf2 binds to the antioxidant response element (ARE) to induce gene expression of a broad spectrum of genes that encode for antioxidants. […] Finding a small molecule that act as an inhibitor of Nrf2 function would represent a novel therapeutic target that could lead to improvement in survival of patients undergoing chemo- and/or radio- therapy. 1. Shibata, T., et al., Genetic Alteration of Keap1 Confers Constitutive Nrf2 Activation and Resistance to Chemotherapy in Gallbladder Cancer. Gastroenterology, 2008. 2. Sjoblom, T., et al., The consensus coding sequences of human breast and colorectal cancers. Science, 2006. 314(5797): p. 268-74.
Assay Protocol Summary: A concentration-response assay was performed with A549 ARE_Fluc cells which are suspended in 5% FBS OPTI-MEM. Five uL were dispensed into 1536-well white TC-treated plate using the Kalypsys dispenser to achieve a density of 5000 cells/well in all columns except column 1. The plate is incubated at 37deg C at 5% CO2 for 2 hours before 23 nL of compounds are added with the Kalypsys pin tool equipped with a 1,536-pin array containing 10-nL slotted pins (FP1S10, 0.457-mm diameter, 50.8 mm long; V&P Scientific). The control compounds Budesonide and Staurosporine are both added at a concentration of 2mM and Budesonide is also added as a 1:10 titration, starting at 200uM, to achieve dose-response. After an 18-24 hour incubation at 37deg C at 5% CO2, 5ul of medium is added to column 1. Afterwards 1ul of 5x of CellTiter-Fluor (Promega) is added to every well. The plate is then incubated at 37deg C at 5% CO2 for 30 minutes before they are read on the ViewLux (Perkin Elmer) for a fluorescent read Ex=405(10)/Em=525(10) for a 3 second exposure, 2x binning, and high gain. Then 3 uL of 3x BugLite is dispensed into all wells and the plate is incubated at ambient room temperature for 15 minutes. Afterwards another ViewLux read is performed using the clear filter to get a luminescent read with the settings of 40 second exposure, 2x binning, and high gain. Cytotoxicity is assessed through the first fluorescent read and then biochemical activity against Nrf2 is measured in the luminescent read.
Regarding `Clc1ccc(N2CCN(Cc3cc4ccccn4n3)CC2)cc1`, the viability change was 2.97% and the Potency result is “inactive”.
On the same counts, the results for `COc1cc2nc(N3CCN(C(=O)OCc4ccccc4)C(C(=O)NC(C)(C)C)C3)nc(N)c2cc1OC` (stereo not given) are -20.4% and “inactive”.
`NC(CCCP(=O)(O)O)C(=O)O` (stereo not given): the viability change worked out at 3.42% and the Potency result was “inactive”.
In the case of `OCC1O[C@H](O)C(Cl)C(O)C1O` (stereo not given in full), the viability change was found to be 4.21% and the Potency result was “inactive”.
On the same counts, the results for `COc1cc(C(O)CO)ccc1OS(=O)(=O)O` (stereo not given) are -9.03% and “inactive”.
Taken in the same sequence, the figures for `COc1ccccc1CNCCCCCCNCCCCCCCCNCCCCCCNCc1ccccc1OC` were -8.09% and “inactive”.
On the same counts, the results for `O=c1[nH]c2cc(Cl)c(Cl)cc2[nH]c1=O` are 9.5% and “inactive”.
Consider `S=C(S)OC1CC2CC1C1CCCC21` (stereo not given), for which the Potency result is “inactive” and the viability change was 5.78%.
On the same counts, the results for `COc1ccc2c(c1)CCC1C2CC[C@@]2(C)C1CC[C@@H]2NCCCCCCN1C(=O)CCC1=O` (stereo not given in full) are “inactive” and 2.91%.
Turning to `CN1CCc2cc(NC(=O)Nc3cccnc3)ccc21`, the Potency result was “inactive” and the viability change is -3.61%.
With `CN(C)CCCO[C@@H]1[C@H]2OC(C)(C)O[C@H]2O[C@@H]1[C@H](O)CO`, the Potency entry is “inactive” and the viability change stood at 3.16%.
Consider `NO`, for which the Potency result is “inactive” and the viability change worked out at 4.95%.
`O=C(O)CC1CC(c2ccccc2)=NO1` (stereo not given): the Potency result was “inactive” and the viability change is 12.6%.
Consider `CNC(=O)[C@H]1O[C@@H](n2cnc3c(NCc4ccc(N)cc4)ncnc32)[C@H](O)[C@@H]1O`, for which the Potency result was “inactive” and the viability change is -2.65%.
On the same counts, the results for `CC(C)(C)c1ccc(S(=O)(=O)/C=C/C#N)cc1` are “inactive” and 4.47%.
As for `CN1CCC[C@H]1c1cccnc1`, the viability change was -3.72% and the Potency entry was “inactive”.
Taken in the same sequence, the figures for `Cc1cc(NC2CCCCC2)nc(-n2nc(C)cc2C)n1` were -6.43% and “inactive”.
Taken in the same sequence, the figures for `O=C(O)[C@@H]1C[C@H](C(=O)O)N1` were 12.1% and “inactive”.
On to `O=C(O)c1cc(=O)c2ccccc2[nH]1`, for which the Potency result was “inactive” and the viability change was -7.12%.
Consider `CCN(CC)c1ncnc2c1ncn2[C@@H]1O[C@H](COP(=O)(O)OP(=O)(O)C(Br)(Br)P(=O)(O)O)[C@@H](O)[C@H]1O`, for which the viability change is -6.83% and the Potency result was “inactive”.
